This is a sample that favours compounds with a hit; in the whole collection about 11% have one here.
PNC assembly inh – inhibitors of perinucleolar compartment assembly | PC3M PTB-GFP, PNC prevalence imaging, 16 h; active compounds read low | activity change (PNC), negative = inhibition, % at 10 µM | 140,000 tested, 3.1% active;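 active = readout at or below -70, meaning at least 70% loss of cells showing the perinucleolar compartment, a nuclear body marking cancer cells; inconclusive = readout between -30 and a set limit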;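 note: plate controls were DMSO wells for no effect and camptothecin positive control wells for full effect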
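PC3M cells stably expressing PTB-GFP, 750–1000 cells/well, treated 16 h at 37 °C with compound (23 nl of library stock), in duplicate. After paraformaldehyde fixation and Hoechst stain, imaged at 20x; PNC prevalence scored by image analysis.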
ALDH1A1 inh – blocks purified human ALDH1A1 activity; Potency, µM (titrated, usually from 75.3 µM), for inactives: at the top dose activity, negative = inhibition, most hits filed as inhibitors; 220,000 tested, 7.3% active; Purified ALDH1A1, NADH fluorescence, propionaldehyde substrate; P00352;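 note: potency is the fitted concentration of half-maximal effect; plate controls were no enzyme wells and a reference inhibitor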
HPGD inh – blocks human HPGD enzyme activity; AID 894; purified HPGD, NADH fluorescence kinetic, PGE2 substrate; Potency, µM, without a hit: at the top dose activity change, negative = inhibition, usual class: inhibitors; 150,000 tested, 4.3% active; P15428; note: potency is the fitted concentration of half-maximal effect
Target sequence (P15428 whole entry, looked up): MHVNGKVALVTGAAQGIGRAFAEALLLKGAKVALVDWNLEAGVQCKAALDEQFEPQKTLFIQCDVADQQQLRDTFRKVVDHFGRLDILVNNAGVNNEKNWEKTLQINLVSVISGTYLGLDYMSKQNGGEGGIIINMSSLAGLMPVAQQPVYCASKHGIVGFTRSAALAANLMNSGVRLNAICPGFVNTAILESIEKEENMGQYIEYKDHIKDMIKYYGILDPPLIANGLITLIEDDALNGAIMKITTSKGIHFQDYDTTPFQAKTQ
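NADH formation kinetics: reaction with 30 uM PGE2 and 1 mM NAD+ (final), 20 nM enzyme, Tris-HCl pH 8 with Tween 20, after 15 min compound preincubation at room temperature. Fluorescence change, last versus first of five reads.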
* = called active by the depositor; ? = inconclusive; nt = no result given; [ ] = another dose, or the depositor's remark. Unless noted, calls come from the whole dose curve; as a rule, active = well fitted inhibition curve with a large enough effect (not every such curve was filed as active); inconclusive = small, poorly fitted or top-dose-only effect, or another doubt; inactive = no such curve, though single readings can be large or run the other way. Unless noted, % is set by controls: 0 for no effect and ±100 for the full control effect.

SMILES	PNC assembly inh	ALDH1A1 inh	HPGD inh
Cc1ccc(NC(=O)CSc2nnc(NC(=O)CN3CCOCC3)s2)cc1	-117*	?	-17%
CCCCNC(C(=O)Nc1cccc(S(=O)(=O)N2CCOCC2)c1)c1ccccc1 (stereo not drawn)	nt	13µM*	nt
CCC(=O)Nc1ccc(Cl)c(NC(=S)NC(=O)c2ccco2)c1	-4	-4%	-1%
N#CC1=C(N)C(C#N)(C#N)[C@H](c2ccncc2)[C@H]2CC3(CC=C12)OCCO3	-98*	?	nt
Cc1ccc2[nH]c(=O)c(CN(CCCN3CCOCC3)C(=O)Nc3ccc(Cl)cc3)cc2c1	nt	-13%	nt
CN(C)c1cccc(C(=O)Nc2cc(C(F)(F)F)ccc2-n2cnc3ccccc32)c1	-30	1%	-11%
Cc1ccc(NC(C#N)c2ccccc2OCc2ccccc2)cc1 (stereo not drawn)	-17	?	-14%
CCCCCCOC(=O)Cc1c(C)nc(-c2ccccc2)[nH]c1=O	56	-2%	-12%
Cc1cc(O)cc(O)c1C(=O)OC1(C)C(=O)C=C2C=C(/C=C/CO)OC=C2C1=O (stereo not drawn)	nt	22µM*	-10%
Brc1ccccc1OCCCN1CCOCC1	-100*	-9%	-13%
Cc1csc2c(N3CCN(C(=O)c4ccc(C(C)(C)C)cc4)CC3)ncnc12	nt	16µM*	nt
C/C(=N/NC(=O)c1cc(O)c(O)c(O)c1)c1ccc([N+](=O)[O-])cc1	nt	25µM*	nt
O=C(NCCN1CCN(c2cccc(Cl)c2)CC1)c1ccc(CSc2nc3ccncc3[nH]2)cc1	nt	-6%	nt
CC(C)CNC(=O)c1cnn2c(C(F)(F)F)cc(C(F)(F)F)nc12	nt	6%	nt
Cc1oc2nc(SCCCC(=O)NCCO)nc(N)c2c1C	0	14%	-4%
Cc1nc(SCC(O)CCl)c([N+](=O)[O-])[nH]1 (stereo not drawn)	32	14µM*	-5%
CCOCCc1nnc(NC(=O)Cc2c(F)cccc2Cl)s1	nt	0%	nt
O=c1[nH]c2ccc(Cl)cc2c(-c2ccccc2)c1SC(=S)N1CCOCC1	0	8.9µM*	20µM*
CC(=O)Nc1ccc(S(=O)(=O)NCC2CCC(C(=O)NCCC3=CCCCC3)CC2)cc1 (stereo not drawn)	?	-1%	-29%
O=c1c2c3c(sc2nc2sc(CN4CCOCC4)cn12)CCCC3	42	?	-19%
CC(=O)c1cccc(CN2CCN(C(C)C)C(CCO)C2)c1 (stereo not drawn)	nt	3%	nt
CCOc1ccc(-n2c(=O)c3sccc3n(CC(=O)Nc3cccc(OC)c3)c2=O)cc1	nt	13%	nt
Brc1cccc(CNc2nc3ccccc3n2CCN2CCOCC2)c1	nt	8%	nt
CN1CCC(=NNC(=O)CSCc2ccccc2)CC1	5	25µM*	-4%
O=C(c1cc2cc([N+](=O)[O-])ccc2oc1=O)N1CCN(c2ncccn2)CC1	80	0%	-4%
SMILES	PNC assembly inh	ALDH1A1 inh	HPGD inh
CC(C)C(=O)Nc1ccccc1N1CCN(S(C)(=O)=O)CC1	21	-9%	1%
CC(=O)NC(CC(=O)Nc1nc(C)cs1)c1ccccc1 (stereo not drawn)	nt	-3%	nt
Cc1nnc(SCc2ccc(Cl)cc2)n1CC1CCCO1 (stereo not drawn)	8	-11%	-11%
Oc1c(CN2CCN(c3ccccc3)CC2)cc(Br)c2cccnc12	nt	2%[13.5 µM]	-8%
O=C1CN(C(=O)COc2ccccc2F)c2ccccc2N1	30	18µM*	-20%
CCCCC(=O)N(C)C	nt	?	-5%
Cc1ccc(C)c(N(C)C(=O)COc2cc(=O)n(C)c3ccccc23)c1	41	5%	-10%
CCC(C)N1CCNCC1 (stereo not drawn)	nt	6%	nt
Cc1cc(C(=O)N/N=C/c2ccc3c(c2)OCO3)c(C)o1	nt	6%	nt
C(=N\N1CCN(Cc2ccccc2)CC1)/c1cccnc1	-116*	5%	-5%
COc1cc(OC)nc(NC(=O)CN2CCN(c3ccc(F)cc3)CC2)n1	-24	2%	-9%
CC1(OC(=O)C2CCCC2)C(=O)C=C2C=C(c3ccsc3)N(CCc3ccccn3)C=C2C1=O (stereo not drawn)	nt	?	-2%
COc1ccc(C2(C(=O)N3CCCC3)CCOCC2)cc1OC	?	0%	-4%
Cc1ccc(C2=CC(c3cccs3)n3nnnc3N2)cc1 (stereo not drawn)	2	-18%	-13%
CC(=O)Nc1coc2ccc(Br)cc12	23	18%	-12%
COc1ccccc1N1CCN(C(=O)CSc2ncnc3scc(-c4ccccc4)c23)CC1	22	?	-11%
Cc1nc(C)n(CC(O)COc2ccc(C(=O)c3ccccc3)cc2)n1 (stereo not drawn)	-95*	-14%	-16%
CCSc1nnc(NC(=O)c2nn(C(C)C)c(=O)c3ccccc23)s1	?	25µM*	-16%
Cc1cc(NC(=O)CSc2ccc(F)cc2)no1	nt	-3%	nt
NC/C(=N\O)c1ccc(Cl)cc1Cl	21	10%	nt
Cc1ccccc1NC(=O)CSc1ccsc1[N+](=O)[O-]	41	?	?
O=S(=O)(NCCCCCNS(=O)(=O)c1ccccc1)c1ccccc1	-91*	0.56µM*	-11%
Cc1ccc(-c2nnc(-c3ccccc3)o2)cc1	?	-6%	?
CC1CN(c2nc3ccccn3c(=O)c2/C=C(\C#N)S(=O)(=O)c2ccccc2)CC(C)O1 (stereo not drawn)	15	13µM*	18µM*
O=c1c2c3c(sc2ncn1/N=C/c1ccc([N+](=O)[O-])o1)CCCC3	30	0.2µM*	-16%
SMILES	PNC assembly inh	ALDH1A1 inh	HPGD inh
CCOc1ccccc1NC(=O)CSc1nnc(-c2ccco2)o1	3	3%	-8%
Cc1ccccc1-n1c(SC/C(O)=C(\C#N)c2nc3ccccc3[nH]2)nnc1-c1ccncc1	-17	?	-24%
COc1ccc(Nc2nnc(SCc3cc([N+](=O)[O-])cc4c3OCOC4)s2)cc1	?	?	25µM*
COc1ccc(-c2cnnc(N/N=C/c3c(C)nn(-c4ccccc4)c3Cl)n2)cc1	-14	3%	?
O=[N+]([O-])c1ccc(N2CCN(S(=O)(=O)c3ccc(Cl)cc3)CC2)cc1NCc1cccnc1	13	7%	-4%
O=C(/C=C/c1ccco1)Nc1cccc(NC(=O)/C=C/c2ccco2)n1	24	-6%	-13%
OCc1ccccc1N=c1ssnc1Cl	-4	0.89µM*	6.3µM*
CC(C)c1ccc(C(=O)NCc2ccc(Cl)cc2)cc1	-8	1%	-6%
Cc1cccc(CN2CCN(Cc3cccc(-n4cccn4)c3)CC2CCO)n1 (stereo not drawn)	nt	-4%	nt
COCCCNCC#CCOc1ccc(OC)cc1	nt	8.9µM*	nt
CC(C)(C)c1ccc(OCc2ccc(C(=O)N/N=C/c3ccc(O)c(O)c3)cc2)cc1	nt	-1%	nt
C=C(C)CSc1nc2nc(C)c(Br)cc2[nH]1	28	-7%	14µM*
Cc1c(Cl)cnc(NC(=O)COC(=O)c2nn(C)c(=O)c3ccccc23)c1Cl	-7	-1%	-29%
COc1ccc(Nc2nc(N)nc(CSc3nccc(C)n3)n2)cc1	12	-6%	0%
NC(=O)NNc1ccccc1	nt	2%	-8%
CCSC(N)=Nc1ccc(C(F)(F)F)cc1	nt	?	-26%
NC(=O)/C(=N\O)c1ccccc1	27	10%	2%

Screening data: PubChem BioAssay, National Center for Advancing Translational Sciences (NCATS)
